# In ChEMBL document CHEMBL4513216, “Probing the Open Global Health Chemical Diversity Library for Multistage-Active Starting Points for Next-Generation Antimalarials” (ACS Infect Dis, 2020):
# The whole screen tested about 69,000 compounds, of which about 8,600 (12%) showed an effect of 50% or more. Shown is part of a subset that was picked to be rich in strong results.
# Tested on: Plasmodium berghei
# Test: Screen against P. berghei liver stage (PbLuc), transformed with Luciferase, at 10uM
# Type: functional, HepG2
# Details: tested at 10 uM
row,Structure (SMILES),INHIBITION [%]
1,COc1ccccc1COCC(O)CN1CC(n2cccn2)C1 (stereo not given),19.85
2,Cc1cc(CN2Cc3ccccc3CC2c2nnc(C)o2)no1 (stereo not given),7.67
3,CC(=O)c1ccc(S(=O)(=O)NCC2CCN(c3cnccn3)CC2)cc1,35
4,CCN(C)[C@H]1CN(C(=O)c2cccc(N3CCS(=O)(=O)CC3)c2)C[C@@H]1O,8.74
5,Cc1noc(C)c1S(=O)(=O)NC(=O)COc1cccc(C(C)C)c1,13.3
6,COc1cc(CNC(=O)CNc2cc(Cl)ccc2OC)ccn1,14.4
7,COc1ccc(C(=O)N2CC[C@@]3(O)CCCC[C@H]3C2)cc1OC,44.3
8,CCCc1noc(CN2CCC(NC(=O)c3ccc(C)s3)CC2)n1,25
9,CNC(=O)COC1COC2(CCN(Cc3ccncc3F)CC2)C1 (stereo not given),59.3
10,Cn1c(-c2cc3n(n2)CCCN(CC(=O)O)C3)nc2ccccc21,57.1
11,CCCc1nnc(N(C)CC2CCN(CC(C)C)C2)o1 (stereo not given),-62.4
12,CC(Cn1cccn1)NC(=O)NCc1ccoc1 (stereo not given),15.6
13,O=C1COc2ccc(C(=O)N3CCCC(n4ccnc4)C3)cc2N1 (stereo not given),-12.2
14,CC(C)[C@H]1CN(C2Cc3ccccc3C2)C[C@@H]1NS(=O)(=O)N(C)C,55
15,O=C(c1ccoc1)N1CCC(NCc2cccnc2)CC1,10.2
16,CNC(=O)C1CN(c2ccnc(C)n2)CCN(C2CCOCC2)C1 (stereo not given),23
17,Cc1nc(COCC2CN(C(N)=O)Cc3nccn3C2)cs1 (stereo not given),40.5
18,CNC(=O)c1cc2c(nc1NCC1CC1)CCNCC2,9.72
19,Cc1cn2c(n1)CCC(NC(=O)c1[nH]nc(C)c1Br)C2 (stereo not given),64.7
20,Cc1ccc(C(=O)NC2CCN(Cc3noc(CC(C)C)n3)CC2)s1,71.8
21,CN(Cc1cccs1)C1CCC[C@@H]2CN(C(N)=O)C[C@H]12 (stereo not given in full),39.3
22,c1ccc(COC[C@H]2CC[C@H]3[C@H](CCN3Cc3cccnc3)O2)nc1,29.9

row,Structure (SMILES),INHIBITION [%]
1,COc1cc2cc(C(=O)O)n(C)c2c(OC)c1OC,-9.48
2,CCc1cnc2c(c1Nc1ccc3c(c1)OCO3)c(=O)n(C)c(=O)n2C,4.35
3,Cc1cc(C)c2nc(C)c(C(=O)N3CCC(CCN(C)C)CC3)cc2c1,36.8
4,COc1ccc(C(=O)N2CCCC(n3cc(C)cn3)C2)c(F)c1 (stereo not given),2.97
5,COc1ccc(F)cc1C(C)NC(=O)NCCCn1cncn1 (stereo not given),11.9
6,Cc1nc(C(=O)N2CCCC2c2c(C)nn(C)c2C)cs1 (stereo not given),13.3
7,CCN1CC[C@@]2(C(=O)N(C)C)CCN(C(=O)Cc3ccccc3)CC[C@@H]12,11.2
8,Cc1ccc(=O)n(CC2(O)CCN(Cc3ccoc3)CC2)n1,-59.9
9,CNC(=O)C1CCCN(C(=O)c2ccccc2-n2cc(CN)cn2)C1 (stereo not given),1.62
10,Cc1cc(C)nc(N2CCC(OCCN3CCCCC3)C2)n1 (stereo not given),58.2
11,Cc1cnc2n1CCN(C)C21CCN(CC2CC2)CC1,12.1
12,O=C(CN1CCOCC1)N(c1ccccc1)c1ccccc1,78.8
13,O=c1[nH]nc2c(N3CCOCC3)nccn12,56.5
14,CC(C)N(CC(N)=O)C(=O)CCC(=O)c1ccc(F)cc1F,23.7
15,CN(C)c1cc(CNC(=O)CC2CCCCC2)ccn1,4.34
16,COc1ccccc1CN1CCC(c2nn(CCN)c3nccnc23)C1 (stereo not given),52
17,O=C(c1cnccn1)N1CCO[C@H]2[C@H](OCc3cccnc3)CC[C@@H]21,7.31
18,CCC(OC)C(=O)NCC1CCN(c2cnn(C)c(=O)c2)CC1 (stereo not given),-0.275
19,CC(C)C(C(=O)N1CCN(Cc2cscn2)CC1)n1cncn1 (stereo not given),-7.71
20,Cc1nc(C(=O)N2CCCCC2)nn1-c1ccccc1Cl,4.52
21,Cc1cc(CCC(=O)N(C)C)nc(C2CCCCN2)n1 (stereo not given),26.3
22,Cc1cccc(CN2C[C@@H]3C[C@H](C(=O)NCc4cccnc4)[C@H](C2)O3)c1,21.6

row,Structure (SMILES),INHIBITION [%]
1,CC(C)CN1CCCn2nc(CNC(=O)CCN)cc2C1,16.6
2,Cc1ccc2c(n1)N(CC(C)C)CCN(S(C)(=O)=O)C2,67.2
3,CN(c1cccnn1)[C@@H]1CC[C@@H]2CN(Cc3ccccc3C(=O)O)C[C@@H]21,19.65
4,Cc1cc(C(=O)N(C)C(C)CC(C)C)on1 (stereo not given),20.9
5,COc1ccc2c(c1)CN(Cc1ccco1)C(=O)CCN2CC(C)(C)O,51.7
6,CC(=O)N1C[C@@H](c2ccsc2)[C@@H]2CN(Cc3ccccc3Cl)CC[C@@H]21,73.8
7,Cc1cc(C)c(CNc2nc3ccccc3cc2CO)c(=O)[nH]1,55.8
8,COCc1nc2ncc3c(=O)n(-c4ccc(OC)cc4)ccc3n2n1,15
9,Cc1nn(C)c(Cl)c1C1CCCN1Cc1cn2ccsc2n1 (stereo not given),24.8
10,CN(Cc1csc(-c2cccs2)n1)C(=O)CN1CCOC1=O,55
11,COC(=O)c1cc(C(=O)N2CCCCC2C)n(-c2ccccc2)n1 (stereo not given),13.4
12,CNc1ncc(CN(C)Cc2cc(O)c3cc(F)ccc3n2)cn1,40.9
13,COCC(=O)N1CC[C@H]2O[C@@H](C)C[C@H]2C1,-1.55
14,CCc1ccc(CN2CCNC(C(=O)N3CCN(C)CC3)C2)nc1 (stereo not given),-14.1
15,CCOc1cc(CNC(=O)C(C#N)c2nc(C)cs2)ccc1OC(F)F (stereo not given),42.8
16,Cc1ccc(Sc2nccn(C)c2=O)cc1,-53.1
17,Cc1ccc(C(=O)NCC2(O)CCOCC2)cc1Br,-65.5
18,Cc1ccnc(C2CCN(CCCOc3ccccc3F)C2)n1 (stereo not given),13.5
19,CNc1oc(COc2ccc3c(c2)OCO3)nc1C#N,41.5
20,Cc1cnc(Nc2nccnc2C2CCN(C)CC2)s1,7.39
21,Cn1cccc1C(=O)NCc1cn2c(n1)CN(CC1CCOC1)CC2 (stereo not given),58.4
22,CC/C=C(/C)C(=O)NS(=O)(=O)c1ccc(C#N)cc1C(F)(F)F,-7.53

row,Structure (SMILES),INHIBITION [%]
1,O=C(c1cscn1)N1CCC2(CCN(Cc3cccs3)CC2)C1,-5.12
2,CNC(=O)[C@@H]1CCO[C@@H]2CCN(CCc3ccccc3)C[C@H]21,8.52
3,CC(=O)NC1CCN(C(=O)Nc2cccc(SC(F)F)c2)CC1,27.9
4,COCCN1C(=O)[C@@H]2CC[C@H]1CN(c1ncccn1)C2,-33.4
5,CN1CC(=O)N(c2cccc(F)c2)CC12CCN(CCO)C2 (stereo not given),21.8
6,Cc1nc(CN(Cc2ccccc2F)C2CCC2)no1,-16.6
7,O=C(C1CCCCC1)N1CCC(c2n[nH]c3nccnc23)CC1,44.1
8,NC(=O)C1CCN(C(=O)CCn2ccc3ccc(Br)cc32)CC1,10.6
9,Cc1nn(C)c(C)c1CN(C)C(=O)c1cc(C(F)(F)F)n(C)n1,42.45
10,CCNC(=O)NC(=O)CN1CCC(c2c[nH]c3ccc(OC)cc23)CC1,62.6
11,CC(NCc1cc(O)c2cccc(F)c2n1)c1ccc(S(C)(=O)=O)cc1 (stereo not given),15.1
12,Cc1occc1C(=O)N1CCO[C@H]2[C@H](OCc3ccccn3)CC[C@@H]21,30.3
13,O=S(=O)(Cc1ccccc1)NCc1ccco1,11.5
14,COCCn1ccc2c(C(=O)NCC3CCCO3)cccc21 (stereo not given),23.7
15,CCC(C)(C)NC(=O)Cn1nc(C)nc1-c1ccccc1,-31.5
16,CCNC(=O)c1cn2cc(-c3ccccc3Cl)n(CC3CC3)c(=O)c2n1,73.5
17,CO[C@H]1CCN(Cc2c(C)noc2C)[C@@H]2CN(Cc3ccncc3)C[C@H]12,12.6
18,Cc1nc(C)c(C(=O)N2CCc3[nH]nc(COc4ccccc4)c3C2)s1,49.5
19,CN(C)C(=O)CN1CCCCC1c1nc(N)ncc1-c1ccccc1 (stereo not given),19.3
20,CC(C)(C)OC(=O)NCCNC(=O)c1ccc2cc[nH]c2c1,-16
21,CCc1ccc(S(=O)(=O)Nc2ccncc2)s1,-6.4
22,CN(C)[C@@H]1CO[C@H](CNC(=O)c2ccccc2)[C@H]1O,53

row,Structure (SMILES),INHIBITION [%]
1,FC(F)(F)c1cccc(N2CCC(NCc3cccnc3)CC2)c1,71.2
2,CN(Cc1cccc(Cl)c1)S(=O)(=O)N1CCOCC1,-14.2
3,Cn1cccc(NC(=O)NCCOCc2ccccc2)c1=O,28.5
4,Cc1ncsc1C(=O)N1CCCC1c1c(C)nn(C)c1Cl (stereo not given),-0.96
5,COCC(C)(C#N)NC(=O)COc1ccccc1Br (stereo not given),-3.81
6,COCCN1CCN(CC(O)c2cc(OC)ccc2OC)CC1 (stereo not given),-94.3
7,Cc1cc(CN2CCN(CC(O)c3ccc(Cl)cc3)CC2)no1 (stereo not given),9.14
8,c1ccc(NCc2cn3c(n2)CN(Cc2ccoc2)CC3)nc1,-13.7
9,CC(=O)Nc1nc2c(s1)C1(CCN(C)CC1)Nc1ccccc1S2,10
10,O=C(NCc1nc(C2CC2)no1)N1CCOC(c2ccccc2)C1 (stereo not given),33.2
11,CC(=O)NCCNC(=O)CN1CCOC(Cn2cccn2)C1 (stereo not given),9.29
12,CSc1ncc(C(=O)N2CCC(O)(CN3CCOCC3)C(C)(C)C2)cn1 (stereo not given),40.6
13,Cc1csc(CN2CCC[C@]3(C[C@@H](Oc4ccccn4)CO3)C2)n1,64.4
14,Cc1cnn(Cc2ccc(NC(=O)N3CCCCC3CO)cc2)c1 (stereo not given),-0.378
15,CCOc1ccc2cc(C(=O)N3CCn4c(CC)nnc4C3)[nH]c2c1,0.411
16,CCCn1nc2c(cc1=O)CN(Cc1nc(C)c(C)o1)CC2,14.1
17,Cc1ccoc1C(=O)N1CCC(n2cc(CO)nn2)CC1,-37.8
18,Cc1cccc(N2CCN(CCC(=O)NCc3ccc(C)s3)CC2)c1,71.2
19,Cc1nc(-c2ccsc2)ccc1C(=O)NCCCN1CCOCC1,25.315
20,O=C(NCc1ccccn1)[C@@H]1COC[C@H]2CN(C3CCC3)C[C@H]21,26.4
21,CCN1CCN(C(=O)C2CCCc3[nH]ncc32)CC1 (stereo not given),-24.9
22,CN(C)c1ncc(CN2CCCC(Nc3ccc4c(c3)OCCO4)C2)s1 (stereo not given),-0.217
